59 compounds from PubChem BioAssay AID488895 (Broad Institute, 2010) can be followed below.

The whole screen tested about 340,000 compounds, of which about 120 (0.035%) were called active. Shown is part of a subset that was picked to be rich in actives. Values without a mark were called inactive.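 Rule for the calls: active = mean replicate inhibition at least 50% and at least half of replicates individually reaching 50%; inconclusive = only one of the two criteria met; inactive = neither criterion met.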

By inhibition is commonly meant the relative decrease from the control value, in per cent.

This assay can be described thus: blockers of twin-arginine translocation in E. coli – MC4100, TorA-mCherry reporter, fluorescence, single point, primary screen (AID 488895).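 Note: exported cargo escapes ClpAP degradation while cytoplasmic cargo is degraded and loses fluorescence; 0% = median of neutral control wells and 100% = median of NaSCN control wells.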 The following applies: E. coli MC4100 TorA-mCherry Tat export, at 10 µM, active compounds read high.
For the compound `COC(=O)/C=C(\Oc1ccccc1)C1(O)CCCCC1`, the inhibition is -5.03%.

As to `Cc1cccc(NS(=O)(=O)c2cc(Cl)ccc2Cl)n1`, the inhibition was 1.57%.

Regarding `CC(=O)N1CCN(CC(c2ccccc2)c2ccccc2)CC1`, the inhibition was -7.44%.

With `C[n+]1ccccc1C1CCCC/C1=N\Nc1ccc([N+](=O)[O-])cc1[N+](=O)[O-]` (centres undefined), the inhibition was -6.35%.

Take `Cn1c(SCC(=O)N2CCCCC2)nc2c(c1=O)SCC2`: the inhibition was 1.18%.

On to `COc1cc(C(=O)N2CCN(C/C=C/c3ccccc3)CC2)cc(OC)c1C`, for which the inhibition is 6.19%.

On to `COc1ccc(C(=O)O)cc1S(=O)(=O)NC1CCN(Cc2ccccc2)CC1`, for which the inhibition is -6.45%.

On to `O=C(NCc1ccccc1)c1onc(CSc2ccncc2)c1C(=O)NCc1ccccc1`, for which the inhibition is 4.39%.

Regarding `COC(=O)c1ccc(CN(c2ccccc2OC)S(=O)(=O)c2cccs2)o1`, the inhibition is 22.7%.

For the compound `COCCCn1c(SCc2cccc(OC)c2)nc2cc(OC)c(OC)cc2c1=N`, the inhibition is 8.62%.

With `COc1ccc(CNC(=O)C(NS(=O)(=O)c2cccc3nsnc23)C(C)C)cc1` (centres undefined), the inhibition is -12.3%.

Consider `COc1ccccc1NC(=O)c1cc(N2C(=O)C3C4CCC(C4)C3C2=O)ccc1Cl` (centres undefined), for which the inhibition was -14.7%.

On to `CNC(=O)c1nnc(Cc2ccc(Cl)cc2)o1`, for which the inhibition is -1.7%.

`CC1Cc2ccccc2N1C1=CC(=O)CC(C)(C)C1` (centres undefined): the inhibition is -0.619%.

Turning to `COc1ccccc1C(=O)N/C(=C/c1ccc2c(c1)OCO2)C(=O)Nc1cccc(C(=O)O)c1`, the inhibition is 0.855%.

`CN(C(=O)CN(CCO)CC(=O)N(C)C(C)(C)Cc1ccccc1)C(C)(C)Cc1ccccc1`: the inhibition was 19.2%.

Turning to `CCCn1c(C)cc(/C=C(\C#N)C(=O)OCC(=O)N(C)c2c(N)n(Cc3ccccc3)c(=O)[nH]c2=O)c1C`, the inhibition was 11%.

In the case of `O=C(c1cn(-c2ccccc2)nc1-c1cccnc1)N1CCN(S(=O)(=O)c2ccccc2F)CC1`, the inhibition was 7.82%.

As for `C=C1c2c(Cl)ccc(O)c2C(O)=C2C(=O)[C@]3(O)C(O)=C(C(N)=O)C(=O)[C@@H](N(C)C)[C@@H]3[C@@H](O)C12` (some centres undefined), the inhibition was 28.9%.

Turning to `CN(C)[C@@H]1C(=O)C(C(N)=O)=C(O)[C@@]2(O)C(=O)C3=C(O)c4c(O)ccc(Cl)c4[C@@H](O)[C@H]3C[C@@H]12`, the inhibition was 151% (active).

For `COc1cc(C2C(C#N)=C(C)NC3=C2C(=O)CC(C)(C)C3)ccc1O` (centres undefined), the inhibition is 4.04%.

Consider `O=C1OCC2=C1C(c1ccc(Cl)cc1)c1cc3c(cc1O2)OCO3` (centres undefined), for which the inhibition was 2.92%.

In the case of `COc1ccc(N2CC(C(=O)NCCN3C(=O)S/C(=C\c4cccnc4)C3=O)CC2=O)c(OC)c1` (centres undefined), the inhibition was -1.64%.

In the case of `CC(CCN1CCN=C1N(C)C)c1ccccc1` (centres undefined), the inhibition was 1.28%.

Regarding `CC(=O)NC(=S)NNC(=O)c1ccc(Br)cc1`, the inhibition is 10.8%.

In the case of `CN1CCN(c2cc3c(cc2F)c(=O)c(C(=O)O)cn3CCF)CC1`, the inhibition was 81.7% (active).

Consider `COc1ccc(N(CC(=O)NCc2ccc(F)cc2)C(=O)CCC(=O)Nc2nccs2)cc1`, for which the inhibition was 2.29%.

On to `COc1ccc(Cl)cc1NC(=O)CN(C)C(=O)c1ccc2n[nH]nc2c1`, for which the inhibition is -3.85%.

As to `COc1ccc2c3c1O[C@H]1C[C@@H](O)C=C[C@@]31CCN(C)C2`, the inhibition is -6.89%.

Take `O=C(NCCCN1CCN(c2ccc(F)cc2)CC1)Nc1ccc([N+](=O)[O-])cc1`: the inhibition was 10.8%.

Consider `CCN(CC)c1ccc(C(=O)c2cnc(/N=C/N(C)C)s2)cc1`, for which the inhibition is 12.9%.

For `CCc1nc(C)cn1S(=O)(=O)c1cc([N+](=O)[O-])ccc1Cl`, the inhibition was -13.2%.

In the case of `CCn1ccnc1CN(C)C(=O)c1ccc2nc(Cc3ccc(OC)cc3)oc2c1`, the inhibition was -0.56%.

As to `COc1cc(C2OC(c3cc(OC)c(OC)c(OC)c3)C(C)C2C)cc(OC)c1OC` (centres undefined), the inhibition was -3.59%.

As to `CC1CN(C(=S)Nc2ccccc2F)CC(C)O1` (centres undefined), the inhibition is 6.69%.

Take `CCn1ccnc1CN1CCCC(C(=O)c2ccc3c4c(cccc24)CC3)C1` (centres undefined): the inhibition was -0.858%.

Turning to `CCOC(=O)N1CCN(C(=O)c2ccccc2N(Cc2ccccc2)S(=O)(=O)c2ccc(OC)cc2)CC1`, the inhibition was -2.32%.

With `O=C(CCc1nnc2ccc(NCc3ccccc3Cl)nn12)NCC1CCN(C2CCCC2)C1` (centres undefined), the inhibition was 1.11%.

As for `Cc1c(C)c2cc3c4c(oc3c(C)c2oc1=O)CCCC4`, the inhibition is -3.36%.

Take `NC(=O)CCC(NS(=O)(=O)c1ccc(Cl)cc1)C(=O)NCc1ccccc1Cl` (centres undefined): the inhibition is -7.83%.

As to `C=CCSC(CC)(CC)C(N)=O`, the inhibition was -4.28%.

In the case of `CC(C#N)OC(=O)c1cccnc1SCC(=O)Nc1ccc2c(c1)OCO2` (centres undefined), the inhibition is -6.97%.

Regarding `COCCNc1nc(N)c([N+](=O)[O-])c(NCCO)n1`, the inhibition was -3.96%.

For `CC[C@]12c3[nH]c4cc(CCC(=O)N(C)C)ccc4c3CCN1C(=O)[C@@H](CC(=O)NCCCN(C)C)C[C@@H]2C(=O)N1CCN(C(=O)c2ccco2)CC1`, the inhibition is -1.81%.

Consider `CCCCCCn1cc(C(=O)O)c(=O)c2cc(F)c(N3CCCCC3)cc21`, for which the inhibition is 4.11%.

Consider `CSc1ccc(/C=C/C(=O)NC23CC4CC(CC(C4)C2)C3)cc1`, for which the inhibition is 1.4%.

For `O=C(CNC(=O)c1cc(S(=O)(=O)N2CCOCC2)ccc1N1CCCC1)Nc1ccc(F)c(F)c1`, the inhibition is -7.06%.

With `CC1CCCCC1NC(=O)Cn1c(=O)cnc2ccccc21` (centres undefined), the inhibition is 2.53%.

As for `CCNC(=O)CC1C(=O)N(c2ccc(OC)cc2)C(=S)N1CCc1ccncc1` (centres undefined), the inhibition is 5.06%.

Turning to `COc1ccc(C(=O)N/N=C(\C)CC(=O)Nc2ccc(Cl)cn2)cc1`, the inhibition was -26.7%.

Take `Cn1ccc(=Nc2ccc(NC(=O)c3ccc(N=c4ccn(C)c5ccc([N+](=O)[O-])cc45)cc3)cc2)cc1`: the inhibition was 112% (active).

In the case of `COCC(=O)N1CCc2ccc(NC(=O)c3ccccc3Cl)cc2C1`, the inhibition is -8.59%.

With `N#Cc1nc(N)nc(N(c2ccccc2)c2ccccc2)n1`, the inhibition was -1.07%.

For the compound `CC1(C)C(=O)C2(CCCCC2)C(=O)OC1c1cccs1` (centres undefined), the inhibition is 3.17%.

As to `Cc1cc(C(F)F)n2nc(C(=O)Nc3ccc(S(=O)(=O)NC45CC6CC(CC(C6)C4)C5)cc3)nc2n1`, the inhibition was 10.1%.

On to `O=C(NCC(=O)N(Cc1cccs1)C(C(=O)NC1CCCCC1)c1ccco1)c1cccs1` (centres undefined), for which the inhibition was 7.02%.

`CC1Sc2ccc(C(=O)NCc3ccccc3Cl)cc2NC1=O` (centres undefined): the inhibition is -5.09%.

With `Cc1noc(C)c1CCC(=O)O`, the inhibition is 1.5%.

On to `CC1(C)CC(=O)C(N=Nc2c(F)cccc2F)=C(O)C1`, for which the inhibition is -8.43%.
